Measurements: publication PMC4552634, “A New Set of Chemical Starting Points with Plasmodium falciparum Transmission-Blocking Potential for Antimalarial Drug Discovery” (PLoS ONE, 2015)
In all, about 13,000 compounds went through this assay and about 3,200 (25%) showed an effect of 50% or more. The list shows a part of the results.

System: P. falciparum stage V gametocytes
Parameters: BacTiter-Glo ATP luminescence viability of purified stage V gametocytes in 384-well plates, per cent inhibition versus DMSO
Conditions: 48 h, 5 µM; inhibitor

Structure (SMILES) | % Inhibition [%]
Cc1nc2ccc(S(=O)(=O)Nc3ccc(C(=O)N[C@@H](CCC(=O)O)C(=O)O)cc3)cc2c(=O)[nH]1 [TCMDC-137978] | -10.92
O=C(Nc1cccc(C(F)(F)F)c1)NC1CCN(c2ccnc3cc(Cl)ccc23)CC1 [TCMDC-133567] | -12.77
CNCC(C)(C)c1nc(-c2ccc(Cl)c(O)c2)c(-c2ccncc2)[nH]1 [TCMDC-140762] | -81.65
COc1ccccc1-c1ccc(CNC(=O)C(CN2CCN(C)CC2)c2ccccc2)cc1 (centres unmarked) [TCMDC-136897] | 12.07
NC1=NC2(CCCCC2)N(Cc2ccc(Cl)c(Cl)c2)C(N)=N1 [TCMDC-136304] | -26.78
CC(C)C[C@@H](/C=N/N1CCNC1=O)NC(=O)[C@H](CC(C)C)NC(=O)c1ccc(OCCN2CCOCC2)cc1 [TCMDC-136227] | 6.84
COc1cc2nc(NCC3CCN(C(=O)c4ccc(-c5ccc(C(=O)N(C)C)cc5C)cc4)CC3)nc(N)c2cc1OC [TCMDC-138182] | -26.73
CN(C)CCOc1ccc(N2CCN(CCCCNC(=O)c3ccc(/C=C/c4cc(Cl)cc(Cl)c4)cc3)CC2)cc1 [TCMDC-138290] | 45.55
O=C(NC1CCC(CN2CCC(c3c[nH]c4ccccc34)CC2)CC1)c1ccc(-c2cc(C(F)(F)F)ccc2Cl)o1 (centres unmarked) [TCMDC-140350] | -5.918
CCOc1ccc(OCC)c(N2CCN(CCCCNC(=O)c3ccc(NC(=O)c4ccc(Cl)cc4)cc3)CC2)c1 [TCMDC-138224] | -9.659
N#Cc1cc(C(=O)Nc2ccccc2)c(N)nc1SCC(=O)Nc1ccc(Br)cc1 [TCMDC-124873] | -53.64
Cc1noc(=O)c2ccc(NC(=O)C(O)(CSc3ccccc3)CC(C)C)cc12 (centres unmarked) [TCMDC-135222] | 46.49
Cc1cc(=O)c(-c2ccc(S(=O)(=O)c3ccc(Cl)cc3)cc2)c(C)[nH]1 [TCMDC-137417] | 53.38
NCCCNc1nc(Nc2ccc(C(F)(F)F)cc2F)c2c(=O)[nH]ccc2n1 [TCMDC-135056] | 108.1
CC(C)(C)c1nn(-c2ccc(Cl)cc2)c2[nH]c(=O)c(CNC3CCCC3)cc12 [TCMDC-123909] | 44.22
Cc1cc(N[C@@H](CC(C)C)C(=O)NCc2cccs2)nc(NCCc2ccc(F)cc2)n1 [TCMDC-134794] | 46.14
O=C(Nc1ccccc1)N(Cc1ccccc1-c1cccc(CNCc2ccc3c(c2)OCO3)c1)C1CCN(Cc2ccccc2)CC1 [TCMDC-140582] | 47.74
Cc1ccc(NC(=O)c2cccc(CN3CCCN(Cc4cccc(O)c4)CC3)c2)cc1F [TCMDC-135959] | -11.31
CC1(C)N=C(N)N=C(N)N1c1cccc(Cl)c1 [TCMDC-123960] | 45.27
CCN(CC)CCNC(=O)c1ccc(NC(=O)c2cc(-c3ccncc3)nc3ccccc23)cc1 [TCMDC-124495] | 0.6549
CCOC(=O)c1ccc(NC(=O)Nc2cccc(-c3ccc(-c4nc5ccccc5[nH]4)cc3)c2)cc1 [TCMDC-133266] | -19.34
CC1CN(c2cnn(Cc3ccc(NC(=O)Nc4ccc(-c5ccccc5)cc4)cc3)c(=O)c2Cl)CC(C)N1 (centres unmarked) [TCMDC-141940] | 80.37
CCc1cn(C)c2c(N3CCCC3=O)cc(C(=O)N[C@@H](Cc3ccccc3)[C@H](O)CNC(C)(C)c3cccc(OC)c3)cc12 [TCMDC-135196] | 90.21
O=C(Nc1ccc(OC(F)(F)F)cc1)NC1CCN(c2ccnc3ccccc23)CC1 [TCMDC-133585] | -8.485

Structure (SMILES) | % Inhibition [%]
O=S(=O)(NCCN1CCCC1)c1ccc(-c2cccc(CNCc3ccc(F)cc3)c2)cc1 [TCMDC-132407] | 38.56
CC[C@H](C)CNC(=O)c1cncc(-c2ccc(CNCC3CNCCCO3)cc2)c1 (some centres unmarked) [TCMDC-134269] | 2.096
COc1ccc(-c2cnc3[nH]cc(-c4ccncc4)c3c2)cc1OC [TCMDC-135853] | 140.3
COc1cc(Cc2cnc(N)nc2N)ccc1OCc1csc(-c2ccc(Cl)cc2)n1 [TCMDC-138680] | 16.88
COc1cccc(-c2ccc3c(-c4cccc(NC(C)=O)c4)cnc(N)c3c2)c1 [TCMDC-134562] | 29.05
O=C(CC1CCCCC1)NCC(NCCCNc1cc(=O)c2ccccc2[nH]1)c1cc(Br)cc(Br)c1 (centres unmarked) [TCMDC-140315] | -37.31
Cc1ccccc1OCCCc1c(C)nc(N)nc1N [TCMDC-138070] | -46.3
c1ccc2nc(NCCCCCCCCNc3ccc4ccccc4n3)ccc2c1 [TCMDC-137745] | 26.97
O=C(/C=C/c1ccc(Cl)c(Cl)c1)NC1CCC(CN2CCC(c3nc4ncccc4[nH]3)CC2)CC1 (stereo not drawn) [TCMDC-140264] | 5.039
N#Cc1cccc(NC(=O)c2cccc(S(=O)(=O)NC3CCN(CC4CCCCC4)C3)c2)c1 (centres unmarked) [TCMDC-132508] | 83.68
CN(C)CCOc1cc(NC(=O)Nc2ccc(-c3ccccc3)cc2Cl)ccc1I [TCMDC-139140] | -41.53
CCC(=O)Oc1ccc(NC(=O)c2cccc(OC)c2)cc1 [TCMDC-131408] | 8.36
O=C(Nc1ccccc1)N(Cc1cccc(-c2cccc(CNCCc3ccccc3)c2)c1)C1CCN(Cc2ccccc2)CC1 [TCMDC-140587] | 90.55
Cc1cc(C2CCN(CCCCNC(=O)c3ccc(NC(=O)c4ccc(Cl)cc4)cc3)CC2)c(C)cc1OCc1cccnc1 [TCMDC-138318] | -16.74
CO/C(=C\C=C\c1cc2cc(Cl)ccc2[nH]1)C(=O)NCCCN1CCN(c2cc(Cl)ccc2OC)CC1 [TCMDC-139242] | 50.82
O=C(NCc1cccc(F)c1)Nc1cccc(-c2cccc(-c3nc4ccccc4[nH]3)c2)c1 [TCMDC-133290] | 0.3342
O=C(/C=C/c1ccc(Cl)cc1)NCCCCCN1CCCC(C(=O)Nc2ccc(F)c(Cl)c2)C1 (centres unmarked) [TCMDC-136113] | 4.941
CC(C)(C)c1ccccc1OC(=O)c1ccccc1 [TCMDC-123936] | -15.9
O=C(Cc1ccccc1)NC1(c2ccccc2)CCN(CCc2c[nH]c3ccc(F)cc23)CC1 [TCMDC-131991] | 26.26
FC(F)(F)c1cc(Nc2ncnc3ccc(Br)cc23)ccc1OCc1ccccc1 [TCMDC-131923] | 9.607
Cc1cc(NCCc2ccccc2)nc(NC(=NCC(=O)OC(C)(C)C)Nc2ccc(C(F)(F)F)cc2)n1 [TCMDC-138520] | -13.38
CC(=O)C1(c2ccccc2)CCN(CCC2(c3ccc(Cl)c(Cl)c3)CN(C(=O)Nc3cc(F)cc(F)c3)CCO2)CC1 (centres unmarked) [TCMDC-135332] | -16.09
CCNc1cc(C(=O)N[C@@H](Cc2ccccc2)[C@H](O)CNCCCc2ccc(OC)cc2)cc(N2CCCC2=O)c1 [TCMDC-141685] | 6.049
Cc1ccc(NC(=O)c2ccc(Cl)c(Cl)c2)cc1-c1ccc(C(=O)Nc2ccncc2)cc1 [TCMDC-133696] | -4.564

Structure (SMILES) | % Inhibition [%]
O=C1CC(C(=O)O)CC(=O)N1 [TCMDC-125482] | 13.38
O=C(NCCN1CCCC1)c1cccc(-c2ccc(-c3nc4ccc(C(F)(F)F)cc4[nH]3)cc2)c1 [TCMDC-132322] | -42.59
COc1ccc2ncc(F)c(CCN3CCC(CNCc4cccc5c4OCO5)CC3)c2n1 [TCMDC-135851] | -2.329
C[C@@H](Oc1cc(-n2cnc3ccc(NC(=O)CCN4CCCCC4)cc32)sc1C(N)=O)c1ccccc1Cl [TCMDC-135971] | 64.1
COc1ccccc1CCNc1nc(C)cc(NCCC(=O)Nc2ccccc2)n1 [TCMDC-134800] | 76.83
O=C(NCCCCN1CCC(c2ccc3c(c2OCCN2CCCC2=O)CCCC3)CC1)c1ccc(-c2ccc(C(F)(F)F)cc2)cc1 [TCMDC-138773] | 108.1
CC(=O)N(C)C1CCN(Cc2cccc(-c3ccc(-c4nc5cc(F)ccc5[nH]4)cc3)c2)C1.O=C(O)C(F)(F)F (centres unmarked) [TCMDC-133894] | 26.71
COC(=O)Cn1c(C2CCN(CC3CCN(C(=O)/C=C/c4ccc(Cl)c(Cl)c4)CC3)CC2)nc2ccccc21 [TCMDC-140298] | 2.762
CC(C)[C@@H](NC(=O)NC1CCC(CCN2C3CCC2CC(OC(=O)C(CO)c2ccccc2)C3)CC1)C(O)(c1ccccc1)c1ccccc1 (some centres unmarked) [TCMDC-136458] | 45.88
CCN(CC)C(=NC(=N)NCc1ccc(Cl)cc1)NCCCCCCNC(=NC(=N)NCc1ccc(Cl)cc1)N(CC)CC [TCMDC-131817] | 120
COc1ccc(C2C(C(=O)Nc3ccccc3)=C(C)Nc3c(C(=O)Nc4ccccc4)cnn32)cc1 (centres unmarked) [TCMDC-125284] | -13.81
c1ccc2c(c1)ncn2-c1ccnc(Nc2ccncc2)n1 [TCMDC-138908] | 15.51
COc1cccc(CNC(=O)c2cc(CNCc3ccccc3)ccc2-c2cccc(CNCc3ccc(-c4ccccc4)cc3)c2)c1 [TCMDC-139616] | 14.44
COc1ccc(-c2ccc(NC(=O)c3cccc(C#N)c3)cc2)cc1CN1CCCC(C(N)=O)C1 (centres unmarked) [TCMDC-132533] | 78.38
N#Cc1c(Cl)cccc1Oc1ccc(S(=O)(=O)N2CCC(CN3CCC(c4c[nH]c5ccccc45)CC3)CC2)cc1 [TCMDC-140172] | 15.16
O=c1cc(NCCCNCc2cccc3c2OC(F)(F)O3)[nH]c2ccccc12 [TCMDC-139425] | -37.26
Cc1cnc(NC(=O)c2cn(-c3ccccc3)nc2-c2cccs2)s1 [TCMDC-124433] | 10.72
O=C(Cc1cc(F)cc(F)c1)NC1CCN(c2ccnc3cc(Cl)ccc23)C1 (stereo not drawn) [TCMDC-133667] | 8.938
CN(C)c1cccc2c1nc(-c1ccc3c(c1)CCO3)n2CCNCc1ccccc1 [TCMDC-134062] | 5.243
COc1c(C2CCN(CCCCNC(=O)c3ccc(NC(=O)c4ccc(C#N)cc4)cc3)CC2)ccc2c1CCCC2 [TCMDC-138664] | 116.8
N#Cc1ccc2c(c1)CCN(CCC1CCC(NC(=O)Nc3cnc4ccccc4c3)CC1)C2 (stereo not drawn) [TCMDC-139440] | 3.253
Cc1cc(C(F)(F)F)n2nc(C(=O)N(Cc3cncn3Cc3ccccc3F)CC3CC3)cc2n1 [TCMDC-132463] | -10.43
CC(=O)N[C@H](C(=O)Nc1ccc(-c2ccc(-c3nc4ccc(C(F)(F)F)cc4[nH]3)cc2)cc1)C(C)C [TCMDC-136854] | -3.438
